According to PubChem BioAssay AID1159580 (chemical genetic matrix, 2015):
Values joined by “and” are separate entries in the source; they are usually repeats but may differ in a detail not shown here. Equal entries are not always repeated. In all, about 5,500 compounds went through this assay and about 2,000 (36%) were called active. Inconclusive results (about 18%) are left out. Rule as the data show it: active = normalized growth mostly below about 0.91 (no sharp cut-off); inconclusive = no clear call, values can overlap the other calls; inactive = mostly above about 0.92. The list shows a part of the results.

Assay: chemical genetic growth profiling, strain panel (AID 1159580);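 also: tested at 20 µM; growth read once vehicle control cultures reached saturation at 30 °C; 1 = growth at the plate median or of vehicle wells; lower values mean less growth of the strain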
Settings: S. cerevisiae deletion strains, growth OD

Measured: normalized growth

O=C(/C=C/c1ccccc1)c1ccc(O[C@@H]2O[C@H](CO)[C@@H](O)[C@H](O)[C@H]2O)cc1O
inactive: locus YAL021C, strain ccr4, stronger effect = lower value 0.97 | locus YAL026C, strain drs2, stronger effect = lower value 0.923 | locus YAL030W, strain snc1, stronger effect = lower value 0.933 | locus YBR009C, strain hhf1, stronger effect = lower value 0.935 | locus YBR021W, strain FUR4, stronger effect = lower value 0.883 | locus YBR171W, strain sec66, stronger effect = lower value 0.914 | locus YBR229C, strain ROT2, stronger effect = lower value 0.922 | locus YBR279W, strain paf1, stronger effect = lower value 0.96 | locus YCL011C, strain gbp2, stronger effect = lower value 0.938 | locus YCL016C, strain dcc1, stronger effect = lower value 0.925 | locus YCL069W, strain vba3, stronger effect = lower value 0.96 | locus YCR088W, strain abp1, stronger effect = lower value 0.923 | locus YDL005C, strain med2, stronger effect = lower value 0.955 | locus YDL035C, strain GPR1, stronger effect = lower value 0.926 | locus YDL040C, strain nat1, stronger effect = lower value 0.937 | locus YDL074C, strain BRE1, stronger effect = lower value 0.861 | locus YDL101C, strain DUN1, stronger effect = lower value 0.943 | locus YDR069C, strain doa4, stronger effect = lower value 0.974 | locus YDR137W, strain rgp1, stronger effect = lower value 0.947 | locus YDR162C, strain NBP2, stronger effect = lower value 0.944 | locus YDR195W, strain ref2 1 | locus YDR334W, strain swr1, stronger effect = lower value 0.95 | locus YDR335W, strain msn5, stronger effect = lower value 0.938 | locus YDR392W, strain spt3, stronger effect = lower value 0.787 | locus YEL003W, strain gim4, stronger effect = lower value 0.931 | locus YEL037C, strain rad23, stronger effect = lower value 0.945 | locus YEL061C, strain CIN8 (second series), stronger effect = lower value 0.928 | locus YER015W, strain faa2, stronger effect = lower value 0.938 | locus YER111C, strain swi4, stronger effect = lower value 0.935 | locus YFR010W, strain ubp6, stronger effect = lower value 0.951 | locus YGL078C, strain dbp3, stronger effect = lower value 0.948 | locus YGL167C, strain pmr1, stronger effect = lower value 0.947 | locus YGL227W, strain vid30, stronger effect = lower value 0.932 | locus YGL248W, strain PDE1, stronger effect = lower value 0.936 | locus YGR252W, strain gcn5, stronger effect = lower value 0.79 | locus YHR013C, strain ard1, stronger effect = lower value 0.941 | locus YHR027C, strain rpn1, stronger effect = lower value 0.957 | locus YHR030C, strain SLT2, stronger effect = lower value 0.922 and 0.953 | locus YHR079C, strain IRE1, stronger effect = lower value 0.918 | locus YHR142W, strain chs7, stronger effect = lower value 0.882 | locus YIL066C, strain RNR3, stronger effect = lower value 0.906 | locus YIL073C, strain SPO22, stronger effect = lower value 0.956 | locus YJL092W, strain hpr5, stronger effect = lower value 0.926 | locus YJL095W, strain BCK1 (second series), stronger effect = lower value 0.944 | locus YJL095W, strain BCK1, stronger effect = lower value 0.923 and 0.945 | locus YJL115W, strain asf1, stronger effect = lower value 0.941 | locus YJL129C, strain trk1, stronger effect = lower value 0.897 | locus YJL154C, strain vps35, stronger effect = lower value 0.942 | locus YJL166W, strain qcr8, stronger effect = lower value 0.928 | locus YJL187C, strain SWE1 (second series), stronger effect = lower value 0.93 | locus YJL187C, strain SWE1, stronger effect = lower value 0.95 | locus YJR043C, strain POL32, stronger effect = lower value 0.893 | locus YJR066W, strain TOR1, stronger effect = lower value 0.857
active: locus YBL061C, strain skt5, stronger effect = lower value 0.886 | locus YBR023C, strain chs3, stronger effect = lower value 0.912 | locus YBR231C, strain swc5, stronger effect = lower value 0.899 | locus YCL029C, strain bik1, stronger effect = lower value 0.889 | locus YCL061C, strain MRC1, stronger effect = lower value 0.919 | locus YDL185W, strain tfp1, stronger effect = lower value 0.885 | locus YDL192W, strain arf1, stronger effect = lower value 0.829 | locus YDR001C, strain nth1, stronger effect = lower value 0.916 | locus YDR101C, strain arx1, stronger effect = lower value 0.892 | locus YDR159W, strain sac3, stronger effect = lower value 0.855 | locus YDR297W, strain sur2, stronger effect = lower value 0.921 | locus YDR318W, strain mcm21, stronger effect = lower value 0.892 | locus YDR388W, stronger effect = lower value 0.877 | locus YDR502C, strain sam2, stronger effect = lower value 0.882 | locus YEL061C, strain CIN8, stronger effect = lower value 0.918 | locus YER016W, strain bim1, stronger effect = lower value 0.921 | locus YER110C, stronger effect = lower value 0.869 | locus YER155C, strain BEM2 (second series), stronger effect = lower value 0.853 | locus YER155C, strain BEM2, stronger effect = lower value 0.912 | locus YER167W, strain BCK2, stronger effect = lower value 0.9 | locus YGL086W, strain mad1, stronger effect = lower value 0.885 | locus YGL173C, strain kem1, stronger effect = lower value 0.899 | locus YGL240W, strain doc1, stronger effect = lower value 0.853 | locus YGL253W, strain hxk2, stronger effect = lower value 0.902 | locus YGR135W, strain pre9, stronger effect = lower value 0.886 | locus YHR079C, strain IRE1 (second series), stronger effect = lower value 0.886 | locus YHR094C, strain hxt1, stronger effect = lower value 0.888 | locus YHR129C, strain ARP1, stronger effect = lower value 0.91 | locus YHR200W, strain rpn10, stronger effect = lower value 0.873 | locus YIL125W, strain kgd1, stronger effect = lower value 0.895 | locus YIR030C, strain dcg1, stronger effect = lower value 0.881 | locus YJL134W, strain LCB3, stronger effect = lower value 0.917 | locus YJL164C, strain tpk1, stronger effect = lower value 0.91 | locus YJL168C, strain set2, stronger effect = lower value 0.888
